Results taken from PubChem BioAssay (Tox21).
Records with an inconclusive call do not appear. Active and inactive are the calls of the source. Unless noted, calls come from the whole dose curve; as a rule, active = well fitted curve in the direction sought with a large enough effect in the repeat runs; inconclusive = weak or mixed curves; inactive = no such curve, though single readings can be large; an effect the other way counts as inactive or inconclusive.

Experiments:
[1] = Human pregnane X receptor (PXR) small molecule agonists, qHTS cell viability counter screen (AID 1346977); note: nearly all actives have a fitted effect of over 50% in size; note: potency is the fitted concentration of half-maximal effect
Method in brief: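 Readout is CellTiter-Fluor fluorescence from PXR-Luc HepG2 cells. Plated cells rested 5hr, then were treated with compounds for 24hr at 37C and 5% CO2, with reagent present during the last hour.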

[2] = Caspase-3/7 induction in HepG2 cells by small molecules, qHTS assay (AID 1346978); note: nearly all actives have a fitted effect of over 15% in size
Method in brief: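 Wild-type HepG2 cells, 2,000/well, settled 5 hr at 37 C and 5% CO2, then compound-treated for 17 hr; caspase-3/7 activity read by luminescent Caspase-Glo 3/7 after 30 min at room temperature.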

[3] = Caspase-3/7 induction in CHO-K1 cells by small molecules, qHTS cell viability counter screen (AID 1346979); note: nearly all actives have a fitted effect of over 35% in size; note: potency is the fitted concentration of half-maximal effect
Method in brief: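 To flag cytotoxic compounds, treated CHO-K1 wild-type cells were given CellTiter-Fluor at 16hr and read fluorescently after 1hr at 37C; the caspase-3/7 luminescence was measured in these same wells.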

[4] = Caspase-3/7 induction in CHO-K1 cells by small molecules, qHTS assay (AID 1346980); note: nearly all actives have a fitted effect of over 15% in size
Method in brief: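 Wild-type CHO-K1 cells exposed to compounds for 17hr at 37 C, 5% CO2. Caspase-3/7 activity then measured by Caspase-Glo 3/7 luminescence after 30min at room temperature.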

[5] = Caspase-3/7 induction in HepG2 cells by small molecules, qHTS cell viability counter screen (AID 1346981); note: nearly all actives have a fitted effect of over 30% in size; note: potency is the fitted concentration of half-maximal effect
Method in brief: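 Fluorescence read-out of live-cell protease activity (CellTiter-Fluor) after 1 hr with reagent. This was measured in the same wells as the caspase-3/7 luminescence, on HepG2 cells exposed to DMSO-dissolved compounds for 16 hr at 37 C.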

[6] = biological target: Nuclear receptor subfamily 1 group I member 2 (Homo sapiens) (UniProt O75469); assay: Human pregnane X receptor (PXR) small molecule agonists, qHTS assay (AID 1346982); note: nearly all actives have a fitted effect of over 35% in size
Method in brief: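 HepG2 PXR-Luc reporter line, 5% charcoal-stripped FBS; 5 hr pre-incubation, compound (DMSO) 24 hr at 37 C/5% CO2; ONE-Glo 30 min RT; luminescence read-out.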

[7] = biological target: Acetylcholinesterase (Homo sapiens) (UniProt P22303); assay: Acetylcholinesterase (AChE) small molecule antagonists: colormetric cell-based qHTS assay (AID 1347395; calls by dose curve; note: nearly all actives have a fitted effect of over 30% in size)
Method in brief: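 Neuroblastoma line SH-SY5Y supplied the enzyme; cells were preincubated with compound for 30 min at 37 C and 5% CO2. Acetylthiocholine with DTNB was then added for 90 min at 37 C, and thiocholine was measured by colour.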

[8] = biological target: Acetylcholinesterase (Homo sapiens) (UniProt P22303); assay: Acetylcholinesterase (AChE) small molecule antagonists: enzyme-based qHTS assay (AID 1347397; calls by dose curve; note: nearly all actives have a fitted effect of over 55% in size); details: Potency: AChE enzyme activity inhibition
Method in brief: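 In this quantitative HTS, compounds from the Tox21 10K collection were preincubated 30 min at ambient temperature with recombinant human AChE dispensed at 50 mU/mL. Hydrolysis of acetylthiocholine was then followed for 10 min by DTNB colour development.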

[9] = biological target: Acetylcholinesterase (Homo sapiens) (UniProt P22303); assay: Acetylcholinesterase (AChE) small molecule antagonists: fluorescence cell-based qHTS assay (AID 1347398; calls by dose curve; note: nearly all actives have a fitted effect of over 50% in size); details: Potency: AChE activity
Method in brief: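 Cells (SH-SY5Y) attached overnight, were dosed with compound or DMSO vehicle for 30 min at 37 C, and then incubated 40 min at room temperature with acetylthiocholine and Thiolite Green; green fluorescence indexed AChE activity.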

[10] = biological target: Acetylcholinesterase (Homo sapiens) (UniProt P22303); assay: Acetylcholinesterase (AChE) small molecule antagonists: enzyme-based qHTS assay with human liver microsomes (AID 1347399; calls by dose curve; note: nearly all actives have a fitted effect of over 60% in size); details: Potency: qHTS inhibition
Method in brief: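 Recombinant human AChE (50 mU/mL in the enzyme mix) and human liver microsomes (0.25 mg/mL final) were preincubated with compound and NADPH (0.25 mg/mL final) for 30 min at 37 C. Acetylthiocholine/DTNB was then added; thiocholine was read colorimetrically after 10 min at room temperature.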

[11] = biological target: Cytochrome P450 2D6 (Homo sapiens) (UniProt P10635); assay: Cytochrome P450 Family 2 Subfamily D Member 6 (CYP2D6) small molecule antagonists: luciferase reporter qHTS assay (AID 1671196); note: series mostly up to about 120 µM; nearly all actives have a fitted effect of over 50% in size
Method in brief: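 Luminogenic proluciferin substrate, CYP2D6 enzyme; 10 min RT preincubation with compound, NADPH regeneration system added, 1 h RT. Stop/detection reagent, 20 min RT, luminescence read (RLU). Signal proportional to CYP activity.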

[12] = biological target: Cytochrome P450 2C19 (Homo sapiens) (UniProt P33261); assay: Cytochrome P450 Family 2 Subfamily C Member 19 (CYP2C19) small molecule antagonists: luciferase reporter qHTS assay (AID 1671197); note: nearly all actives have a fitted effect of over 65% in size; note: potency is the fitted concentration of half-maximal effect
Method in brief: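 CYP2C19 P450-Glo, 1536-well qHTS. Cpd + enzyme/proluciferin substrate 10 min RT; + NADPH regen, 37C 1 h; stop with luciferin detection reagent, 20 min RT, luminescence (RLU). Pos ctrl ketoconazole.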

[13] = biological target: Cytochrome P450 2C9 (Homo sapiens) (UniProt P11712); assay: Cytochrome P450 Family 2 Subfamily C Member 9 (CYP2C9) small molecule antagonists: luciferase reporter qHTS assay (AID 1671198); note: nearly all actives have a fitted effect of over 50% in size; note: potency is the fitted concentration of half-maximal effect
Method in brief: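 P450-Glo proluciferin substrate with CYP2C9 enzyme; 10 min RT preincubation, then NADPH regeneration 1 h at 37C; luciferin detection reagent 20 min RT, luminescence in relative luminescence units.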

[14] = biological target: Cytochrome P450 1A2 (Homo sapiens) (UniProt P05177); assay: Cytochrome P450 Family 1 Subfamily A Member 2 (CYP1A2) small molecule antagonists: luciferase reporter qHTS assay (AID 1671199); note: nearly all actives have a fitted effect of over 50% in size; note: potency is the fitted concentration of half-maximal effect
Method in brief: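 Luminescence readout (relative luminescence units) after luciferin detection reagent, 20 min RT. Preceded by 1 h room-temperature CYP1A2 reaction with NADPH regeneration solution following 10 min compound preincubation with enzyme and proluciferin substrate. Furafylline positive control.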

[15] = biological target: Voltage-gated inwardly rectifying potassium channel KCNH2 (Homo sapiens) (UniProt Q12809); assay: Human Ether-a-go-go-Related Gene (hERG) channel small molecule antagonists: fluorescence cell-based qHTS assay (AID 1671200)
Method in brief: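 Measured: Tl+ flux via fluorescence (480/540 nm) in hERG-expressing U2OS cells after 1 h dye loading at room temperature.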

[16] = biological target: Cytochrome P450 3A4 (Homo sapiens) (UniProt P08684); assay: Cytochrome P450 Family 3 Subfamily A Member 4 (CYP3A4) small molecule antagonists: luciferase reporter qHTS assay (AID 1671201); note: nearly all actives have a fitted effect of over 50% in size; note: potency is the fitted concentration of half-maximal effect
Method in brief: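 Setup: enzyme-substrate mix, compound pin transfer, 10 min RT. Reaction: NADPH regeneration solution, 1 h RT. Readout: detection reagent stops turnover, luminescence measured after 20 min, expressed in relative luminescence units.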

[17] = biological target: Nuclear receptor subfamily 1 group I member 2 (Rattus norvegicus) (UniProt Q9R1A7); assay: Rat pregnane X receptor (rPXR) activation by small molecules, qHTS assay (AID 1346983); details: rPXR luciferase reporter cells, One-Glo luminescence, 24 h; max activation: stronger effect = higher value; note: nearly all actives have a fitted effect of over 20% in size; note: potency is the fitted concentration of half-maximal effect
Method in brief: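 Cell-based rPXR activation assay: rPXR cells, 2,000 per well, rested 5hr at 37 C, then exposed to compounds in DMSO for 24 hr at 37 C. Luciferase activity read by One-Glo luminescence after 30 min at room temperature.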

[18] = biological target: Nuclear receptor subfamily 1 group I member 2 (Homo sapiens) (UniProt O75469); assay: CYP3A4 induction through human pregnane X receptor (PXR) by small molecules, qHTS assay (AID 1346984); note: nearly all actives have a fitted effect of over 40% in size
Method in brief: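 HepG2-derived DPX-2 line carrying PXR plus a CYP3A4-promoter luciferase reporter; cells plated 5 hr, compound-exposed 24 hr at 37C. CYP3A4 activity probed with 3uM (final) Luciferin-IPA for 3hr, then luciferase read after One-Glo.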

[19] = biological target: Nuclear receptor subfamily 1 group I member 2 (Homo sapiens) (UniProt O75469); assay: Human pregnane X receptor (PXR) activation by small molecules, qHTS assay (AID 1346985); note: nearly all actives have a fitted effect of over 40% in size
Method in brief: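 DPX-2 cells (HepG2 co-transfected with a PXR response element and a CYP3A4-promoter luciferase construct) were seeded at 2,000 per well, rested 5 hr at 37C, then exposed to DMSO-dissolved compounds for 24 hr. Activation was read as luciferase luminescence.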
% is set by controls: 0 for no effect and ±100 for the full control effect.

Chain of Acetylcholinesterase (Homo sapiens) (P22303 whole entry, looked up): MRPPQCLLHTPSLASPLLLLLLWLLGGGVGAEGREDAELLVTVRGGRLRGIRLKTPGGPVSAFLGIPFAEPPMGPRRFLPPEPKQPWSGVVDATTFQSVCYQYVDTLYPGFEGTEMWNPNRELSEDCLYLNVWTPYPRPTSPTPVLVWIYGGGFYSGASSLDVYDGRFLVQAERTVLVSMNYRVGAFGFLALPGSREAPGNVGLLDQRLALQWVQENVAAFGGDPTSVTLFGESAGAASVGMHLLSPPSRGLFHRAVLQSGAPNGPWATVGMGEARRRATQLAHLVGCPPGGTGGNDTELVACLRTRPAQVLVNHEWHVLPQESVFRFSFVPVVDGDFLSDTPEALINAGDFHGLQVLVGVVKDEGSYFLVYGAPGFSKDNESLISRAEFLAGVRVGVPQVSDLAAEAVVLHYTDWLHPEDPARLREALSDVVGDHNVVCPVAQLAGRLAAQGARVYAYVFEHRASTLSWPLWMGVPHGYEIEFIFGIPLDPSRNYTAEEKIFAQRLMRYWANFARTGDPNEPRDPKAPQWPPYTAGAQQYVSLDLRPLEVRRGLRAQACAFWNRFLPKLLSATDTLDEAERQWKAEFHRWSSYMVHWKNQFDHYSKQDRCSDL
Chain of Cytochrome P450 2D6 (Homo sapiens) (P10635 whole entry, looked up): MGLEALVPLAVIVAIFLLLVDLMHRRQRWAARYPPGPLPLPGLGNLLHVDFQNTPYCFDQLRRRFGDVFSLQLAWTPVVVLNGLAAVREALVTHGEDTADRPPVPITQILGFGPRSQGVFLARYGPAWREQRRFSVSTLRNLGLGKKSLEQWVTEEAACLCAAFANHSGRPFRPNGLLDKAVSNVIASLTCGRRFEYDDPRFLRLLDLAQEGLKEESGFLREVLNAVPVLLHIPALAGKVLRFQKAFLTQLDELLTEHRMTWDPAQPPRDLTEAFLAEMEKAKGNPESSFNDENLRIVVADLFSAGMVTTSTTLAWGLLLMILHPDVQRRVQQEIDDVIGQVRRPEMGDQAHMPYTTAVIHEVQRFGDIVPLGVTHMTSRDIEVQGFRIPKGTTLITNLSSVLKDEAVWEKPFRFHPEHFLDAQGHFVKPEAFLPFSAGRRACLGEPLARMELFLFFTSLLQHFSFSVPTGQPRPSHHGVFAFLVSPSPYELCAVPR
Chain of Cytochrome P450 1A2 (Homo sapiens) (P05177 whole entry, looked up): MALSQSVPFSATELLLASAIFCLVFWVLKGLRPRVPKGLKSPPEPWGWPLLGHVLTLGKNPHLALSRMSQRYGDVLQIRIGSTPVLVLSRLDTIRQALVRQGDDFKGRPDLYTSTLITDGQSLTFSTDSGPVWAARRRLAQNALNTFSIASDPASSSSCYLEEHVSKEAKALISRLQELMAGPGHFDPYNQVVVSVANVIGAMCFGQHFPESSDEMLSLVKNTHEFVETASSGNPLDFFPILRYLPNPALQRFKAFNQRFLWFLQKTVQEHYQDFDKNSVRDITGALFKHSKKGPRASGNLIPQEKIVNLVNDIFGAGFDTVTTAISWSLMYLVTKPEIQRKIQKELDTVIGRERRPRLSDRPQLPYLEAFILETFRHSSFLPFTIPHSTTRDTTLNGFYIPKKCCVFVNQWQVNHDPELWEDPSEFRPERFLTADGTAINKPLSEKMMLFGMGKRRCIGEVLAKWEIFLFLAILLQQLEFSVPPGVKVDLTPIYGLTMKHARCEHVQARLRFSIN
Chain of Voltage-gated inwardly rectifying potassium channel KCNH2 (Homo sapiens) (Q12809 whole entry, looked up): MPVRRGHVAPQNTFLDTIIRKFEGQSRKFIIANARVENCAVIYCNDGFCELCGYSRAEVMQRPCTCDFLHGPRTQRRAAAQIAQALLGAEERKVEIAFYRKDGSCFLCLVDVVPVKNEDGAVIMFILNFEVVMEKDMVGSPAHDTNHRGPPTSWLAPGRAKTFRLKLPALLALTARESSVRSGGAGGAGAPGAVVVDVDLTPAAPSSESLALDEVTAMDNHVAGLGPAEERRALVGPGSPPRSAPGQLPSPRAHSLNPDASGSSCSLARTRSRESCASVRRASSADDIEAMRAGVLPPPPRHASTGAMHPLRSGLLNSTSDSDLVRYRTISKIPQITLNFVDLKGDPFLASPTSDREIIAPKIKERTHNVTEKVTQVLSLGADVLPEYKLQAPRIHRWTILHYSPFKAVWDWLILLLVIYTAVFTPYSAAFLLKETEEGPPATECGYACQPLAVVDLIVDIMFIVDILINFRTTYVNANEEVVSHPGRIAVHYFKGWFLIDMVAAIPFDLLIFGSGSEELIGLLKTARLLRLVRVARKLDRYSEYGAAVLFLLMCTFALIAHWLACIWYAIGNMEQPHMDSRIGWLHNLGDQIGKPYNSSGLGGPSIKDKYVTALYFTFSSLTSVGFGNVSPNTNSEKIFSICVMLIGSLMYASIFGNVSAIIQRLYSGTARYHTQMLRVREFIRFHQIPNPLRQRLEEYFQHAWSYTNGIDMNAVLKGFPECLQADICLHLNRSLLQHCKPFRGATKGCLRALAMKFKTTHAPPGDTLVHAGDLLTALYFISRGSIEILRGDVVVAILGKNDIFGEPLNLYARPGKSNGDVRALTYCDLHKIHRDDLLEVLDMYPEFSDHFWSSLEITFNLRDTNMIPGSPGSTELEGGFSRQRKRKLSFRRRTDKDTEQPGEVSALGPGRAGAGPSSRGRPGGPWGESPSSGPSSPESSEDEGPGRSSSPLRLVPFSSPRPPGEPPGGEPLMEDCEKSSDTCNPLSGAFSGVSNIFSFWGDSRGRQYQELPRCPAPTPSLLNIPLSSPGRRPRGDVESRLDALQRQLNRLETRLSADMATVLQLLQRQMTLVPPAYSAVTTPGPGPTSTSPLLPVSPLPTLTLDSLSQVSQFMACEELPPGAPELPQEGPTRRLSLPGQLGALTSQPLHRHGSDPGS
Chain of Cytochrome P450 3A4 (Homo sapiens) (P08684 whole entry, looked up): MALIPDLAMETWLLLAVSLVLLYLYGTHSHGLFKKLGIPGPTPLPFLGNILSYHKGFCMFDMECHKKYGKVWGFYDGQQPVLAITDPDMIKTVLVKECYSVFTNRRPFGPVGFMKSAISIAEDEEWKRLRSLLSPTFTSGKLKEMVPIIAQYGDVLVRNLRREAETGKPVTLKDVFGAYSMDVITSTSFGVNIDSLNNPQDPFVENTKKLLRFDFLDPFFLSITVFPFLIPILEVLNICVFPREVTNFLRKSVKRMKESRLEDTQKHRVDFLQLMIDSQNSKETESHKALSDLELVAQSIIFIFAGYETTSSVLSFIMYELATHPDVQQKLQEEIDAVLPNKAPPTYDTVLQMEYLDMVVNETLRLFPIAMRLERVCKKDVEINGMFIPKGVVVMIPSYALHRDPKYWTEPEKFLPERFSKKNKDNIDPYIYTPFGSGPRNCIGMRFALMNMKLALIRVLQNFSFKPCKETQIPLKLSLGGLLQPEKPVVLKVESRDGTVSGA
Chain of Nuclear receptor subfamily 1 group I member 2 (Homo sapiens) (O75469 whole entry, looked up): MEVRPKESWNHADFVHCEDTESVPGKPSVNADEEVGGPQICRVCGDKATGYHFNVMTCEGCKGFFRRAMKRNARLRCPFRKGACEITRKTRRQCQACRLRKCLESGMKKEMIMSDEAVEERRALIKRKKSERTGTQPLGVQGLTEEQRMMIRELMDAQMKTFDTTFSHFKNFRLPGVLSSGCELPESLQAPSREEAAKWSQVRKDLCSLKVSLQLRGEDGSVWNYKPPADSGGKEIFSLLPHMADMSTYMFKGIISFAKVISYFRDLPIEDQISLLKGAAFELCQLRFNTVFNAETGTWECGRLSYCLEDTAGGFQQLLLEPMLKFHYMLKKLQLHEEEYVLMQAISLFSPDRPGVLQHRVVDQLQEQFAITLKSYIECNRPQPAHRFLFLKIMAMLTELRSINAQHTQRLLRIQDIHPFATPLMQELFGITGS
Chain of Nuclear receptor subfamily 1 group I member 2 (Rattus norvegicus) (Q9R1A7 whole entry, looked up): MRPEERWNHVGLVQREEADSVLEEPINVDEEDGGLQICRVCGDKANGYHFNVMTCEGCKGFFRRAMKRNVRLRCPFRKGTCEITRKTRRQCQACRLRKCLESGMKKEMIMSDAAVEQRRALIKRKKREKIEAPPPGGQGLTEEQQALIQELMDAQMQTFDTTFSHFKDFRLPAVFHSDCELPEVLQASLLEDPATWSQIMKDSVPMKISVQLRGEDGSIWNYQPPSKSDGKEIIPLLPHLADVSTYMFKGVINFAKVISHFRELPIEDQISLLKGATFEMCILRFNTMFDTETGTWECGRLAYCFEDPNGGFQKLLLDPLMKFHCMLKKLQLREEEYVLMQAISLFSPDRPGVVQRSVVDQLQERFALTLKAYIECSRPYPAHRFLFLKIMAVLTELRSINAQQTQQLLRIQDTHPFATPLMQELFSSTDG
Chain of Cytochrome P450 2C9 (Homo sapiens) (P11712 whole entry, looked up): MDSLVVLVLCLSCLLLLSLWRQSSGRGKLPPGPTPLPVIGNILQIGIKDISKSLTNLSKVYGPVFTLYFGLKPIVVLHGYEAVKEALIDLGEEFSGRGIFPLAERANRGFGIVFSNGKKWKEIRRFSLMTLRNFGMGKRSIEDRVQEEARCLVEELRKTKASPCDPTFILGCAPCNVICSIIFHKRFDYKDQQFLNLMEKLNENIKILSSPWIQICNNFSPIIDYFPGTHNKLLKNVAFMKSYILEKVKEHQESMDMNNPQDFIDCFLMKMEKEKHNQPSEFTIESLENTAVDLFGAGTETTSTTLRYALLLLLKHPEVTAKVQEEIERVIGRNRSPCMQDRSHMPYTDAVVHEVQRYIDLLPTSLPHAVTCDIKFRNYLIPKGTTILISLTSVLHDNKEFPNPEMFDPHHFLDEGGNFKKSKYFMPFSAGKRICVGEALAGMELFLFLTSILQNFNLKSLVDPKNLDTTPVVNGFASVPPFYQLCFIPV

Sc1ccccc1Cl
inactive: Potency [1] | Potency [2] | Potency [3] | Potency [4] | Potency [5] | Potency [6] | Potency [7] | Potency [8] | Potency [9] | Potency [10] | Potency [11] | Potency [12] | Potency [13] | Potency [14] | Potency [15]

C/C=C/C=O
inactive: Potency [1] | Potency [2] | Potency [3] | Potency [4] | Potency [5] | Potency [6] | Potency [7] | Potency [8] | Potency [9] | Potency [10] | Potency [11] | Potency [15] | Potency [16]
active: Potency [12] 34 µM

CC(=O)[C@H]1CC[C@H]2[C@@H]3CC[C@H]4C[C@](C)(O)CC[C@]4(C)[C@H]3CC[C@]12C
inactive: Potency [1] | Potency [2] | Potency [3] | Potency [4] | Potency [5] | Potency [6] | Potency [18] | Potency [19] | Potency [7] | Potency [8] | Potency [10] | Potency [11] | Potency [12] | Potency [13] | Potency [15]
active: Potency [17] 3.98 µM

CCCC(=O)Cl
inactive: Potency [1] | Potency [2] | Potency [3] | Potency [4] | Potency [5] | Potency [6] | Potency [7] | Potency [8] | Potency [9] | Potency [10] | Potency [11] | Potency [12] | Potency [13] | Potency [15] | Potency [16]

COP(=S)(OC)Oc1ccc([N+](=O)[O-])cc1Cl
active: Potency [1] 34.4 µM | Potency [3] 68.6 µM | Potency [5] 61.1 µM | Potency [12] 39.9 µM | Potency [13] 20 µM | Potency [14] 22.4 µM | Potency [16] 6.33 µM
inactive: Potency [2] | Potency [4] | Potency [6] | Potency [7] | Potency [8] | Potency [9] | Potency [10] | Potency [11] | Potency [15]

CC(=O)NC1CCSC1=O (stereo not drawn)
inactive: Potency [1] | Potency [2] | Potency [3] | Potency [4] | Potency [5] | Potency [6] | max activation [17] 10.8% | Potency [18] | Potency [19] | Potency [8] | Potency [9] | Potency [10] | Potency [11] | Potency [12] | Potency [14] | Potency [15] | Potency [16]

O=[N+]([O-])c1ccc(F)c([N+](=O)[O-])c1
inactive: Potency [2] | Potency [4] | Potency [6] | max activation [17] -9.38% | Potency [18] | Potency [19] | Potency [7] | Potency [10] | Potency [12] | Potency [14] | Potency [15]
active: Potency [1] 27.6 µM | Potency [3] 24.6 µM | Potency [5] 27.6 µM | Potency [13] 32 µM

CCC(Cl)CCl (stereo not drawn)
inactive: Potency [1] | Potency [2] | Potency [3] | Potency [4] | Potency [5] | Potency [6] | Potency [7] | Potency [8] | Potency [9] | Potency [10] | Potency [11] | Potency [12] | Potency [13] | Potency [14] | Potency [15]
